The source of these data is PubChem BioAssay (NCI).

The structures appear in SMILES notation. This is part of a sample that, as a whole, favours compounds with a hit. Of some 83,000 tested, about 20% had one in any assay.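 Cells were grown in 96-well plates and exposed to the test compound at a single concentration for 48 hours; results are reported as percent growth, with values below 10 considered active.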 A number with no mark means an inactive call. Activity calls are given as the source filed them.

This assay relates to U251 CNS. As to the kind of experiment: NCI-60 one-dose screen, 48 h (100 = growth as untreated, 0 = no growth, -100 = all killed). Conditions: 10 µM unless noted. As to the method:
Growth inhibition of the U251 human tumor cell line is measured as a screen for anti-cancer activity. Cells are grown in 96 well plates and exposed to the test compound for 48 hours. Compounds are tested at a single concentration, which is 10^-5 M for most compounds. The reported endpoint is percent growth (GI% or GIPRCNT), where numbers from 0 - 100% represent growth inhibition, and numbers from -100% - 0 represent cell death. For example, a value of 40 represents 60% growth inhibition. A value of 0 means no net growth occurred over the course of the experiment. A value of -40 indicates 40% of cells at the beginning of the experiment died by the end of the experiment. A value of -100 means all cells are dead at the end of the experiment.
NCI-60 Human Tumor Cell Lines Screen was performed using the standard one-dose NCI protocol, which is described in more detail at https://dtp.cancer.gov/discovery_development/nci-60/default.htm.
Compounds with GIPRCNT values below 10 were considered active. Activity score was based on GIPRCNT using the following formula: […]
Score is 0 for GIPRCNT values of 100 or above, 50 for GIPRCNT values of 0, and 100 for GIPRCNT values of -100.
With `O=S(=O)(OCCO)c1ccccc1`, the growth is 106%.

In the case of `O=S(=O)(/N=C1C=C/C(=N\S(=O)(=O)c2ccccc2)c2ccccc2\1)c1ccccc1`, the growth is 92.6%.

Consider `CCOC(=O)c1[nH]c2cc(Cl)ccc2c1[C@@H](C(=O)NC(C)(C)C)N(CC)C(=O)CCCCC#Cc1cccc2c1CN(C1CCC(=O)NC1=O)C2=O` (stereo not given in full), for which the growth is 27.8%.

For `Cc1ccc(S(=O)(=O)N2C/C(=C\c3cc(F)cc(F)c3)C(=O)/C(=C/c3cc(F)cc(F)c3)C2)cc1`, the growth was -97.9% (active).

Regarding `O=c1nc(NO)[nH]c(=O)n1Cc1ccccc1`, the growth is 99.7%.

On to `CC(=O)OC[C@]1(C)C=C2C(=O)[C@](C)(O)C3(CC3)C(C)=C2[C@H]1OC(C)=O`, for which the growth was 79.5%.

On to `COc1cccc(C2C3=C(COC3=O)N(CCO)c3cc4c(cc32)CCC4)c1` (stereo not given), for which the growth was 2.42% (active).

`CCCN(CCC)c1ccc(/C=C/c2ccc3cc(OCC)ccc3n2)cc1`: the growth is 74.9%.

`Nc1cc2[nH]c(=O)c3ccccc3c2cc1Br`: the growth was 84%.

In the case of `CC1=CN2C(=NC3=C(CCCC/C3=C\c3ccccc3)C2c2ccccc2)S1` (stereo not given), the growth is 96.5%.

As to `Cc1c(C(=O)Nc2nc(-c3ccccc3)cs2)nnn1-c1ccccc1Br`, the growth is 50.8% [50 µM].

On to `CN(C)C(=S)SCN1C(=O)c2ccc([N+](=O)[O-])cc2S1(=O)=O`, for which the growth is 93.5%.

Consider `O=C(c1cnn2c1NC(c1ccc(F)cc1)C2)N1CCCCC1` (stereo not given), for which the growth is 97.1%.

Take `Cn1c2ccccc2c2nn(C(=O)c3ccccc3)c(=O)nc21`: the growth is 112%.

Take `O=C1/C(=C/c2ccc(Oc3ccccc3)cc2)N=C(c2ccccc2)N1CCc1cccs1`: the growth was 93.9%.

In the case of `COc1ccc(C(=O)COc2cccc(/C=C3\CSc4ccc(C)cc4C3=O)c2)cc1`, the growth is 97%.

Turning to `COc1ccc(/C=N\N2CCOCC2)cc1OC1CCCC1`, the growth was 101%.

Regarding `CCC12CCC3c4ccc(O)cc4CCC3C1CC(O)C2O` (stereo not given), the growth was 56.5%.

With `COc1ccc(NS(=O)(=O)c2ccc(-c3cnc(C4CC4)o3)cc2)cc1`, the growth is 56.5%.

For `c1ccc2c(c1)oc1cc3c(cc12)nnc1cccn13`, the growth is 97.2%.

Turning to `c1ccc(-c2n(Cc3ccc4ccccc4n3)c3ccccc3[n+]2Cc2ccc3ccccc3n2)cc1`, the growth was 12.1%.

`Cc1ccc(N(CSc2ccc(Cl)cc2)CSc2ccc(Cl)cc2)cc1`: the growth is 47.8%.

`COc1ccc(-c2c(-c3cc4c(c(OC)c3OC)OCO4)noc2N)cc1`: the growth was 32.4%.

With `Oc1ccc(Cl)cc1CNc1nc2ccccc2[nH]1`, the growth is 55%.

As for `Cn1c(=O)c2c(-c3ccccc3F)n(-c3ccc4c(c3)OCO4)cc2n(C)c1=O`, the growth was 92.1%.

As to `CCOC(=O)C1=C(C)N2C(=NC3=C(CCCC/C3=C\c3cc(OC)c(OC)c(OC)c3)C2c2cc(OC)c(OC)c(OC)c2)S1` (stereo not given), the growth was 67.7%.

Regarding `Clc1ccccc1Nc1ccc2nnc(-c3ccncc3)n2n1`, the growth was 97.4%.

Regarding `O=c1oc2ccccc2cc1-c1csc(N=Nc2c(O)[nH]c3ccc(Cl)cc23)n1`, the growth is 94.6%.

Turning to `CCN(CC)c1ccc2c(c1)OS(=O)(=O)N=C2`, the growth is 99.3%.

Regarding `CCCCCCCC/C=C\CCCCCCCCOc1cccc(CC(=O)NCC[N+]2(C)CCOCC2)c1`, the growth is 51%.

Turning to `Cc1c(C(=O)Nc2nc(-c3ccccc3)cs2)nnn1-c1cccc2ccccc12`, the growth was 72.7% [50 µM].

As to `O=C1/C(=C/c2ccc(F)cc2)CN(Cc2cn(CCNc3ccnc4cc(Cl)ccc34)nn2)C/C1=C\c1ccc(F)cc1`, the growth was -91.4% (active).

Turning to `Cc1cc(NS(=O)(=O)c2ccc(NC(=O)COc3ccc(-c4cc5ccccc5[nH]4)cc3)cc2)no1`, the growth is 20.8%.

As to `NC(=O)c1cc(I)ccc1NC(=O)COc1ccc(Cl)cc1Cl`, the growth is 89.5%.

For the compound `COC(=O)C1C2CC3c4[nH]c5cc(OC)ccc5c4CCN3CC2CC(OC2CCCCO2)C1OC` (stereo not given), the growth is 97%.

Regarding `COc1cc(-c2nc(SC(C)C)nc(Nc3ccccc3C)c2C#N)cc(OC)c1OC`, the growth was 108%.

On to `O=C(NCc1ccc(F)cc1)C1CN(c2ccc(Cl)cc2)N(c2ccc(Cl)cc2)C1=O` (stereo not given), for which the growth is 56.6%.

Consider `COc1ccc(NC(=O)c2ccc3c(c2)nc(-c2ccc(Cl)cc2)n3-c2cc(C(C)(C)C)[nH]n2)cc1`, for which the growth was 83.3%.

Take `Cc1ccc2nc(NC(=O)CSC(=S)N3CCN(Cc4ccccc4)CC3)sc2c1`: the growth is -46.3% (active).

`Nc1nc(-c2ccnc(Cl)c2)nn1-c1nc2ccccc2s1`: the growth is 107%.
